Results taken from PubChem BioAssay (Tox21).
Inconclusive results are not listed. A call without a number means that no potency is given here. Calls of active or inactive are those of the source. The call rests on the fitted dose curve.

Assay: qHTS assay for small molecule disruptors of the mitochondrial membrane potential - cell viability (AID 720634); further: nearly all actives have a fitted effect of over 20% in size;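 on activity change, negative = cytotoxicity: human HepG2 liver cancer cells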
Settings: HepG2 viability, ATP luminescence (CellTiter-Glo), 1 h; series mostly up to 83.2 µM
From the text: U.S. Tox21 Program National Center for Advancing Translational Sciences [NCATS] NIH Chemical Genomics Center [NCGC] U.S. Environmental Protection Agency [EPA] National Institutes of Environmental Health Sciences [NIEHS] National Toxicology Program [NTP] U.S. Food and Drug Administration [FDA] Tox21 Assay Overview: Mitochondrial membrane potential (MMP), one of the parameters for mitochondrial function, is generated by mitochondrial electron transport chain that creates an electrochemical gradient by a series of redox reactions. This gradient drives the synthesis of ATP, a crucial molecule for various cellular processes. Measuring MMP in living cells is commonly used to assess the effect of chemicals on mitochondrial function; decreases in MMP can be detected using lipophilic cationic fluorescent dyes. […] The dye accumulates in the mitochondria of healthy cells as aggregates, with red fluorescence. The mitochondrial potential decreases and the dye could not accumulate in the mitochondria and remains in the cytoplasm in monomers, with green fluorescence. In addition to the mitochondrial potential assay, these cells were also used to test the cytotoxicity by determining the cell viability in the culture based on the quantitation of ATP present. The cytotoxicity was measured in the same assay well of MMP assay.
Tox21 Assay Protocol Summary: 2,000 HepG2 cells in 5 uL/well were dispensed into black, clear-bottom 1536-well plates using a Multidrop Combi (Thermo Scientific) dispenser. The assay plates were incubated for an overnight at 37 C to allow cells to attach to the wells, followed by the transfer of 23 nL compound or DMSO vehicle by a pin tool (Kalypsys). The plates were incubated for 1 hr at 37 C and 5% CO2, followed by the addition of 5 uL of 2X m-MPI dye into each well using Flying Reagent Dispenser (Aurora Discovery) and then CellTiter-Glo reagent was added at 4 uL/well and incubated 30 min at room temperature. Then luminescence intensity was quantified on a ViewLux CCD-based plate reader.
Potency means the concentration at half of the fitted maximal effect.

| Structure (SMILES) | Potency | activity change, negative = cytotoxicity |
| --- | --- | --- |
| O=C(O)c1cccc(O)c1 | inactive |  |
| C=CCCCCCCCCCCCCCCCC |  | 11.3% [at 8.08 µM] (inactive) |
| C/C=C/C=C/CCCCCCCO | inactive |  |
| CC(C)(C)C(=O)C(Oc1ccc(Cl)cc1)n1ccnc1 (stereo not given) | inactive |  |
| CC(=O)OCC(=O)[C@@]12OC(C)(C)O[C@@H]1C[C@H]1[C@@H]3C[C@H](F)C4=CC(=O)C=C[C@]4(C)[C@@]3(F)[C@@H](O)C[C@@]12C | inactive |  |
| C(=C\c1ccccc1)/CN1CCN(C(c2ccccc2)c2ccccc2)CC1 | inactive |  |
| CN1CCN(c2c(F)cc3c(=O)c(C(=O)O)cn4c3c2OCN4C)CC1 | inactive |  |
| CC(=O)OCC(=O)[C@H]1CC[C@H]2[C@@H]3CCC4=CC(=O)CC[C@]4(C)[C@H]3CC[C@]12C | inactive |  |
| O=C(O)Cc1ccc(-c2ccccc2)cc1 | inactive |  |
| CNCCCC1c2ccccc2C=Cc2ccccc21 | inactive |  |
| CCOC(=O)c1ccccc1OC | inactive |  |
| O=C(CCC1CCN(Cc2ccccc2)CC1)c1ccc2c(c1)NCCCC2 | inactive |  |
| Cc1nc2ccccc2s1 | inactive |  |
| CC1CC(=O)NN=C1c1ccc(NCC(C)(C)NCC(O)COc2cc(Cl)ccc2C#N)cc1 (stereo not given) | inactive |  |
| C=CC(=C)CCCC(C)(C)OC(C)=O | inactive |  |
| O=C(C(=O)c1ccccc1)c1ccccc1 | inactive |  |
| CCCCCCCCCCCC[N+](C)(C)CCCS(=O)(=O)[O-] | inactive |  |
| COCC(O)CO (stereo not given) | inactive |  |
| CC1CN(c2cc3c(cc2F)c(=O)c(C(=O)O)cn3-c2ccc(F)cc2F)CCN1 (stereo not given) | inactive |  |
| CC[C@@H]([C@H](C)O)n1ncn(-c2ccc(N3CCN(c4ccc(OC[C@@H]5CO[C@@](Cn6cncn6)(c6ccc(F)cc6F)C5)cc4)CC3)cc2)c1=O | inactive |  |

| Structure (SMILES) | Potency | activity change, negative = cytotoxicity |
| --- | --- | --- |
| C[N+](C)(C)CCOC(N)=O | inactive |  |
| C=CC(=O)NCOCC(C)C | inactive |  |
| O=C(CCCCCCCCC#CI)Oc1ccccc1 | inactive |  |
| CN(C)C(=O)Nc1ccc(Oc2ccc(Cl)cc2)cc1 | inactive |  |
| Nc1ccc(S(=O)(=O)O)cc1 | inactive |  |
| CO[C@H]1O[C@H](CO)[C@@H](O)[C@H](O)[C@H]1O | inactive |  |
| Cc1oc(C)c(C(=O)Nc2ccccc2)c1C | inactive |  |
| CCCCCCCC/C=C\CCCCCCCC(=O)OC(CO)CO | inactive |  |
| CC(C)=CC=O | inactive |  |
| Nc1ccc(C(=O)OCCCOC(=O)c2ccc(N)cc2)cc1 | inactive |  |
| Nc1nc(Cl)nc2c1ncn2[C@@H]1O[C@H](CO)[C@@H](O)[C@@H]1F | inactive |  |
| CC1=C(C=O)C(C)(C)CCC1 | inactive |  |
| O=C(CS)OCCOC(=O)CS | inactive |  |
| O=C(CCCN1CCC(O)(c2ccc(Br)cc2)CC1)c1ccc(F)cc1 | inactive |  |
| c1cnc2c(n1)CCCC2 | inactive |  |
| O=C(CCCN1CCN(c2ccc(F)cc2)CC1)NC1c2ccccc2CSc2ccccc21 (stereo not given) | inactive |  |
| Cc1oncc1C(=O)Nc1ccc(C(F)(F)F)cc1 | 61.1 µM (active) |  |
| C[C@@H]1C[C@H]2[C@@H]3CCC4=CC(=O)C=C[C@]4(C)[C@@]3(F)[C@@H](O)C[C@]2(C)[C@@]1(O)C(=O)CO | inactive |  |
| CC(=O)Oc1ccc(C(=C2CCCCC2)c2ccc(OC(C)=O)cc2)cc1 | inactive |  |
| CC[C@H](NC(=O)c1cc(F)ccc1NS(=O)(=O)c1cccc2cccnc12)c1ccccc1 | inactive |  |
